Compound activity as filed in PubChem.
PostGolgi yeast = growth inhibition of a yeast mutant, post-Golgi transport screen; 0.9% of 98,000 active; post-Golgi transport phenotypic cell assay; inhibition, % at 10 µM;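 note: yeast cells grown in 1536-well plates; yeast grown about 18 h at 30C before absorbance read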
CYP2C19 activ = activators of human cytochrome P450 2C19; AID 1025; recombinant CYP2C19, luciferin-H EGE luminescence; active compounds read high; 0 = fully inhibited enzyme, 1 = untreated enzyme; activation factor at 5 µM; 96,000 tested, under 10 active; P33261;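 active = activation factor of at least 2 at 5 µM in the primary screen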;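 note: 0 = wells with 2.5 mM tranylcypromine and 1 = vehicle-only wells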
PostGolgi ctrl = growth of the yeast control strain, post-Golgi counter-screen | efflux-deficient yeast background strain, growth absorbance A615, 16 h | 5% of 98,000 active | AID 738 | inhibition, % at 10 µM
CYP2C9 activ = CYP2C9 (human) activation. P11712. recombinant CYP2C9, luciferin-H conversion, luminescence; active compounds read high; factor 1 = untreated enzyme, 0 = blocked. activation factor at 5 µM. 1.4% of 96,000 active;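 active = activation factor of 2 or more for CYP2C9 at a 5 µM dose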;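 note: 0 = sulfaphenazole-blocked wells and 1 = vehicle-only wells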
Target sequence (P11712 whole entry, looked up): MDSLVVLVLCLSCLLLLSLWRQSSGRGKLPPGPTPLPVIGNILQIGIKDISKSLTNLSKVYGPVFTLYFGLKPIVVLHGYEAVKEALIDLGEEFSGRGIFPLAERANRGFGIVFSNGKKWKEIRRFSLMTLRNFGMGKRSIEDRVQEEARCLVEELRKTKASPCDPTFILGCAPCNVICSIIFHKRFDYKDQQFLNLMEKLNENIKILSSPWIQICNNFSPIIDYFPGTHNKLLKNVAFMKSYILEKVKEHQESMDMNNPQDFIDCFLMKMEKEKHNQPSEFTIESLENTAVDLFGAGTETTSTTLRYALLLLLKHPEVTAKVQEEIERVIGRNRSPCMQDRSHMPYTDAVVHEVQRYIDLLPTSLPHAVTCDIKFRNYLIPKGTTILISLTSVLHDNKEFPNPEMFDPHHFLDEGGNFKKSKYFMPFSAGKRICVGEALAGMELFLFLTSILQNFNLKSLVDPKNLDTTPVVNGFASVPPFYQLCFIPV
CYP2C19 inhib = human CYP2C19 inhibition | 21% of 96,000 active | inhibition, % at 5 µM | P33261 | CYP2C19 Supersomes, luciferin-H EGE luminescence, 30 min;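 active = CYP2C19 inhibition above a set limit at 5 µM in the primary screen, cut at about 50% in these data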;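 note: plate controls were negative control wells for no effect and 2.5 mM tranylcypromine positive control for full effect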
CYP2C9 inhib = blocks human cytochrome P450 2C9; inhibition, % at 5 µM; CYP2C9 Supersomes, luciferin-H conversion, luminescence; 20% of 96,000 active; P11712;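 active = blocking of liver enzyme CYP2C9 beyond about 50% at 5 µM, limit read from the data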
* = called active by the depositor. These entries were drawn from the full list. Cut-off read from the data, not from the text of the source, unless noted: active = inhibition above about 30%; inactive = the rest.

For COc1cc(OC)cc(C(=O)Nc2ccccc2NC(C)=O)c1 the results were PostGolgi yeast 6, CYP2C19 activ 0.7, PostGolgi ctrl 9, CYP2C9 activ 0.7, CYP2C19 inhib 35 and CYP2C9 inhib 26.
O=C(CCCN1C(=O)c2ccccc2C1=O)Nc1c(C(=O)C2CC2)oc2ccccc12 was read as PostGolgi yeast -5, CYP2C19 activ 0.8, PostGolgi ctrl 9, CYP2C9 activ 0.6, CYP2C19 inhib 20 and CYP2C9 inhib 44.
For COc1ccc(Cl)cc1S(=O)(=O)N1CCN=C1C the results were PostGolgi yeast 5, CYP2C19 activ 0.1, PostGolgi ctrl 16, CYP2C9 activ 1.7, CYP2C19 inhib 90* and CYP2C9 inhib -72.
`COc1ccc(C2(CNC(=O)/C=C/c3ccco3)CCCC2)cc1OC` gave PostGolgi yeast 1, CYP2C19 activ 0.8, PostGolgi ctrl 9, CYP2C9 activ 0.5, CYP2C19 inhib 24 and CYP2C9 inhib 53*.
For CCNC(=O)Cn1c(=O)c2c(ncn2Cc2ccccc2)n(Cc2ccccc2)c1=O the results were PostGolgi yeast -4, CYP2C19 activ 0.1, PostGolgi ctrl 19, CYP2C9 activ 0.9, CYP2C19 inhib 89* and CYP2C9 inhib 13.
Screening COC(=O)c1cc(NC(=O)CC2NC3CCCCC3NC2=O)cc(C(=O)OC)c1 (centres undefined) returned PostGolgi yeast -8, CYP2C19 activ 0.8, PostGolgi ctrl -6, CYP2C9 activ 0.9, CYP2C19 inhib 20 and CYP2C9 inhib 9.
Screening CC(=O)Nc1ccc(NC(=O)c2ccccc2CC[N+](=O)[O-])cc1 returned PostGolgi yeast 1, CYP2C19 activ 1.1, PostGolgi ctrl 18, CYP2C9 activ 1, CYP2C19 inhib -10 and CYP2C9 inhib -5.
Screening CCCn1nnc(NC(=O)c2ccc(Cl)cc2Cl)n1 returned PostGolgi yeast 26, CYP2C19 activ 0.1, PostGolgi ctrl 4, CYP2C9 activ 1.2, CYP2C19 inhib 89* and CYP2C9 inhib -24.
`CCCS(=O)(=O)n1nc(-c2ccc(OC)cc2)cc1N` gave PostGolgi yeast 2, CYP2C19 activ 0.1, PostGolgi ctrl 10, CYP2C9 activ 0.1, CYP2C19 inhib 94* and CYP2C9 inhib 87*.
For COc1ccc(NC(=O)CN(c2cc(C)cc(C)c2)S(=O)(=O)c2c(C)n[nH]c2C)cc1 the results were PostGolgi yeast -13, CYP2C19 activ 0.9, PostGolgi ctrl 19, CYP2C9 activ 0.3, CYP2C19 inhib 14 and CYP2C9 inhib 69*.
Cc1cccc(Nc2nc(NC(C)C)nc(Oc3ccc(=O)n(C)n3)n2)c1 was read as PostGolgi yeast -4, CYP2C19 activ 0.8, PostGolgi ctrl 4, CYP2C9 activ 0.5, CYP2C19 inhib 16 and CYP2C9 inhib 53*.
For COC(=O)C1Cc2c([nH]c3ccccc23)C(C)N1 (centres undefined) the results were PostGolgi yeast -2, CYP2C19 activ 0.5, PostGolgi ctrl 14, CYP2C9 activ 2.6*, CYP2C19 inhib 50* and CYP2C9 inhib -159.
Screening O=C1C2CC=CCC2C(=O)N1c1ccc(OCC(O)Cn2nnc3ccccc32)cc1 (centres undefined) returned PostGolgi yeast 1, CYP2C19 activ 0.8, PostGolgi ctrl 4, CYP2C9 activ 0.6, CYP2C19 inhib 16 and CYP2C9 inhib 40.
Screening CCOC(=O)c1oc2ccc(Br)cc2c1NC(=O)CN1CCN(C)CC1 returned PostGolgi yeast 3, CYP2C19 activ 1, PostGolgi ctrl -2, CYP2C9 activ 1, CYP2C19 inhib 5 and CYP2C9 inhib 2.
Cc1c(C(=O)NCCCN2CCOCC2)sc2ncnc(N3CCN(c4ccccc4)CC3)c12 was read as PostGolgi yeast -1, CYP2C19 activ 0.5, PostGolgi ctrl 6, CYP2C9 activ 0.1, CYP2C19 inhib 50* and CYP2C9 inhib 91*.
COC(=O)Cc1cc(=O)n2[nH]c(C)nc2n1 was read as PostGolgi yeast 8, CYP2C19 activ 1.2, PostGolgi ctrl 7, CYP2C9 activ 1.2, CYP2C19 inhib -20 and CYP2C9 inhib -23.
Screening CCC1CCCCN1C(=O)CSc1nnc(CNC(=O)c2cc(OC)c(OC)c(OC)c2)o1 (centres undefined) returned PostGolgi yeast -2, CYP2C19 activ 0.9, PostGolgi ctrl -3, CYP2C9 activ 0.7, CYP2C19 inhib 6 and CYP2C9 inhib 30.
CCn1c(COc2ccc(Cl)cc2)nnc1SCc1nc2ccccc2[nH]1 was read as PostGolgi yeast 6, CYP2C19 activ 0.7, PostGolgi ctrl 11, CYP2C9 activ 0.6, CYP2C19 inhib 30 and CYP2C9 inhib 41.
COc1ccc(C2Nc3ccccc3C(=O)N2Cc2ccccc2)cc1CSc1ccccn1 (centres undefined) was read as PostGolgi yeast 4, CYP2C19 activ 0.9, PostGolgi ctrl 4, CYP2C9 activ 0.8, CYP2C19 inhib 7 and CYP2C9 inhib 23.
`COc1ccc(S(=O)(=O)Nc2nc3n(n2)C(c2ccc(Cl)cc2)CC(=O)N3)cc1` (centres undefined) gave PostGolgi yeast 0, CYP2C19 activ 1.2, PostGolgi ctrl -3, CYP2C9 activ 0.8, CYP2C19 inhib -19 and CYP2C9 inhib 20.
C=C(C)Cn1c(SCC(=O)O)nnc1-c1ccccc1 was read as PostGolgi yeast -5, CYP2C19 activ 1, PostGolgi ctrl 25, CYP2C9 activ 0.9, CYP2C19 inhib -1 and CYP2C9 inhib 15.
For Cc1cnc(C(=O)Nc2nccs2)cn1 the results were PostGolgi yeast -2, CYP2C19 activ 1, PostGolgi ctrl -1, CYP2C9 activ 1.1, CYP2C19 inhib -2 and CYP2C9 inhib -7.
`O=C(O)c1cn(-c2ccc(F)c(F)c2)c2c(F)c(F)c(F)c(F)c2c1=O` gave PostGolgi yeast 16, CYP2C19 activ 0.9, PostGolgi ctrl 0, CYP2C9 activ 0.9, CYP2C19 inhib 9 and CYP2C9 inhib 7.
Screening NC(=O)NC(Cc1ccccc1)C(=O)O (centres undefined) returned CYP2C19 activ 1.1, CYP2C9 activ 1, CYP2C19 inhib -7 and CYP2C9 inhib -3.
Screening CCCOc1ccc(C(C(=O)OCCN(CC)CC)c2ccccc2)cc1 (centres undefined) returned PostGolgi yeast -7, CYP2C19 activ 1, PostGolgi ctrl -3, CYP2C9 activ 0.9, CYP2C19 inhib 0 and CYP2C9 inhib 11.
`CC12CCC(c3c(C(=O)O)nn(-c4ccccc4)c31)C2(C)C` (centres undefined) gave PostGolgi yeast 2, CYP2C19 activ 1.2, PostGolgi ctrl 4, CYP2C9 activ 1.1, CYP2C19 inhib -18 and CYP2C9 inhib -12.
For Cc1ccc2c(c1)-c1cc(C)nn1C(c1sccc1C)N2 (centres undefined) the results were PostGolgi yeast -1, CYP2C19 activ 0.2, PostGolgi ctrl 30*, CYP2C9 activ 0.4, CYP2C19 inhib 79* and CYP2C9 inhib 56*.
`c1ccc(C2(c3ccccc3)OCC(Cn3cncn3)O2)cc1` (centres undefined) gave PostGolgi yeast 6, CYP2C19 activ 0.3, PostGolgi ctrl 5, CYP2C9 activ 0.5, CYP2C19 inhib 66* and CYP2C9 inhib 52*.
For O=C(Cn1c(C(=O)NCC2CCCO2)cc2sccc21)c1ccccc1 (centres undefined) the results were PostGolgi yeast -4, CYP2C19 activ 0.7, PostGolgi ctrl 5, CYP2C9 activ 0.5, CYP2C19 inhib 27 and CYP2C9 inhib 51*.
